The record followed here is PubChem BioAssay AID1445 (SRMLSC, 2008).

As a reminder, the inhibition is the drop in the measured response relative to a control, in per cent.

Hit rate of the full screen: of about 220,000 compounds, about 910 (0.41%) were called active. This is one part of a sample in which actives are shown more often than they occur.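 The calls were made as follows: active = primary inhibition above the hit cutoff, then over 50% inhibition at one or more dose response concentrations (cut at about 23% in these data, passing the limit was not always enough); inconclusive = conflicting primary data, or primary hits not chosen for dose response; inactive = low primary inhibition, or under 50% at every dose.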 Potency and affinity values are given separately.

Aminopeptidase N (Plasmodium falciparum (isolate 3D7)), sequence (O96935 whole entry, looked up): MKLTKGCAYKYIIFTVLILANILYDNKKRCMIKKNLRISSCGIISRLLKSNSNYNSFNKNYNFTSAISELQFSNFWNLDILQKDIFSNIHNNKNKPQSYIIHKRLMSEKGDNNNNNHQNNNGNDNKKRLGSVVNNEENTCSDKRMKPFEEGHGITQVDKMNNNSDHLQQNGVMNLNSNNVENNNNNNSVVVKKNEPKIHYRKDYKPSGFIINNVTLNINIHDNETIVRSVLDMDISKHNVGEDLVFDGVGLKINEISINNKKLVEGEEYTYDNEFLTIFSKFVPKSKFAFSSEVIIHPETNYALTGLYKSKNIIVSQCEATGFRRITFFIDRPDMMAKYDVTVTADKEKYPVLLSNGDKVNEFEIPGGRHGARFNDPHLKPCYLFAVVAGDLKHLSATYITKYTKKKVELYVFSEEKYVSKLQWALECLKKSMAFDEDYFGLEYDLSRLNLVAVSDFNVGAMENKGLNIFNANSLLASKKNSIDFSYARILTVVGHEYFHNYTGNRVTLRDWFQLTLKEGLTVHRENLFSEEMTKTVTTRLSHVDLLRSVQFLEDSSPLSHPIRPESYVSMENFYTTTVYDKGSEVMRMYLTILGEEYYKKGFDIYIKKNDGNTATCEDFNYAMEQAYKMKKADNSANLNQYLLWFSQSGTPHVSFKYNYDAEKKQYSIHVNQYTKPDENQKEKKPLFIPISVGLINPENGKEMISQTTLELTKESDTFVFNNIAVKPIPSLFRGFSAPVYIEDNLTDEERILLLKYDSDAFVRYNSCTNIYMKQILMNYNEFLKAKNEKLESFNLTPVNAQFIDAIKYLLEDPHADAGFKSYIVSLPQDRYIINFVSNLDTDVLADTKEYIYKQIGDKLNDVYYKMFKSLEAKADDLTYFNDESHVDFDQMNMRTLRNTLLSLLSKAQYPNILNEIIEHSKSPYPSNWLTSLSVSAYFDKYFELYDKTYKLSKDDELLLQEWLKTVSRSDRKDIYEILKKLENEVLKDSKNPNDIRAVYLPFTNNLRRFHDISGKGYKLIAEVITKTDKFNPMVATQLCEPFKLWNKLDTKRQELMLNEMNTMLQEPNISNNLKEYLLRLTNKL

This test has as its target Aminopeptidase N (Plasmodium falciparum (isolate 3D7)) (UniProt O96935). The test is described as follows: P. falciparum M1AAP inhibitors, biochemical, fluorogenic H-Leu-NHMec substrate, 1536-well (AID 1445).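 Also: plate controls were DMSO full reaction for no effect and no enzyme background for full effect.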 The settings on record: recombinant M1AAP, H-Leu-NHMec fluorogenic kinetic assay; at 30 µM, active compounds read high unless noted.
As for `CCOC(=O)c1c(NC(=O)CSc2nnc(-c3ccccc3)n2CC)sc(C(C)=O)c1C`, the inhibition is 5.61% (inactive).
Take `Cc1ccc(CN2CCN(C3CSCCSC3)CC2CCO)cc1` (stereo not given): the inhibition was -1.96% (inactive).
As to `Cc1cccc(CN2CCN(CCCc3ccccc3)CC2)c1`, the inhibition is -1.11% (inactive).
Turning to `O=C(N/N=C/c1cccc([N+](=O)[O-])c1)c1cc(-c2ccc3c4c(cccc24)CC3)n[nH]1`, the inhibition was 6.89% (inactive).
For the compound `Cc1cc(C)n(-c2nc3ccccc3nc2N2CCCCCC2)n1`, the inhibition is 5.75% (inactive).
In the case of `COc1cc(/C=C2\OC(=O)c3c(OC)cccc32)ccc1O`, the inhibition was 18.4% (inactive).
The same measure for `O=C(CNC(=O)c1ccc(F)cc1)Nc1ccccc1C(F)(F)F`: -1.13% (inactive); for `CCOC(=O)c1c(NC(=O)CSc2nnc(C)c(=O)[nH]2)sc(C)c1C`: 6.77% (inactive).
For `Cc1ccc(C(=O)c2cc3c(cc2[N+](=O)[O-])OCCO3)cc1`, the inhibition is 1.34% (inactive).
As to `CC(C)C(=O)N1CCC(CN=CC2=C(O)CC(C)(C)CC2=O)CC1`, the inhibition is 6.11% (inactive).
For `Cc1ccc(NC(=O)C2=C(O)c3sccc3N(C)S2(=O)=O)cc1`, the inhibition is 8.43% (inactive).
Turning to `CC(C)c1ccc(-c2csc(NC(=O)c3cccs3)c2C(=O)O)cc1`, the inhibition was 8.46% (inactive).
For the compound `Cc1[nH]c(=O)c(C#N)c2c1CSC(C)(C)C2`, the inhibition was 9.75% (inactive).
Regarding `O=[N+]([O-])c1cc(Cl)ccc1-c1nc(-c2ccncc2)no1`, the inhibition was 3.23% (inactive).
The same measure for `CCOc1ccc(-c2cn(-c3cccc(SC)c3)c(=O)[nH]2)cc1`: 7.5% (inactive); for `O=C(Cn1cnc2ccccc21)N/N=C/c1ccccc1[N+](=O)[O-]`: -4.86% (inactive); for `Cc1cc(NC(=O)CSc2nc(C(C)C)nc3c2c(=O)n(C)c(=O)n3C)no1`: 5.47% (inactive).
In the case of `NC(=O)CSc1nnc(-c2cccnc2)n1Cc1ccccc1`, the inhibition is -0.97% (inactive).
The same measure for `Cc1ccc(S(=O)(=O)NN2C(=O)/C(=C/c3ccccn3)SC2=S)cc1`: 17.4% (inactive); for `O=Cc1cn(CC(=O)N2CCc3ccccc32)c2ccccc12`: 2.93% (inactive).
As to `COc1cccc(NS(=O)(=O)c2ccc(OC)c(OC)c2)c1`, the inhibition was 8.68% (inactive).
For the compound `Cc1ccc2c(c1)-c1c(cnn1CC(=O)N1CCCN(Cc3ccccc3F)C1)CO2`, the inhibition was 26.4% (active).
On to `COC(=O)Nc1ccc(S(=O)(=O)N2CCCC(C(=O)Nc3cccnc3)C2)cc1` (stereo not given), for which the inhibition was -1.96% (inactive).
Take `O=C(NCc1ccccc1)C1=C[C@H](c2coc3ccccc3c2=O)C[C@H](OCCCCO)O1`: the inhibition was 6.04% (inactive).
`O=C(O)CSc1nc(-c2cccs2)cc(C(F)(F)F)n1`: the inhibition is -2.67% (inactive).
For `O=C(O)CCc1ccc(-c2ccccc2)n1NC(=O)c1sc2ccccc2c1Cl`, the inhibition is 24.7% (active).
For the compound `CCCNc1ncccc1C(N)=O`, the inhibition is -1.06% (inactive).
Consider `c1ccc2c(c1)N1CCN=C1N2CCN1CCCCC1`, for which the inhibition is 5.87% (inactive).
The result for `NS(=O)(=O)c1ccc(CCNC(=O)c2ccc(Cn3c(=O)[nH]c4ccccc4c3=O)cc2)cc1` reads 4.04% (inactive).
Take `O=C(Nc1ccc(S(=O)(=O)NCc2ccco2)cc1)c1ccncc1`: the inhibition is 6.85% (inactive).
